“And” between values parts separate entries of the source, which are not always exact repeats. Equal values may be shown once. Where a name gives a salt, the structure may show the parent alone.
Experiments:
Test in all cases: cell viability relative to vehicle control; higher = less cytotoxic
Conditions in all cases: 10 µM
K562 = system: K562
Method in brief: (§1)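 CRISPR-edited mutant clones and isogenic wild-type clones from four leukaemia lines were screened against Selleck bioactive, kinase and epigenetic probe libraries, with identity-inconsistent compounds excluded. Each compound was acoustically dispensed at a single 10 µM dose into 384-well plates holding 2000 cells in 50 µL medium per well. After 48 h the supernatant was removed and CellTiter-Glo luminescence was read. Viability was expressed as percent of the on-plate vehicle control and analysed in Genedata Screener.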

MARIMO = system: MARIMO
Method in brief: as §1

MOLM14 = system: MOLM14
Method in brief: as §1

OCI-AML2 = system: OCI-AML2
Method in brief: as §1

| Compound | cell viability (K562; SRSF2 genotype: SRSF2 P95H/wt) | cell viability (K562; SRSF2 genotype: SRSF2 wt/wt) [%] | cell viability (MARIMO; SRSF2 genotype: SRSF2 P95H/wt) [%] | cell viability (MARIMO; SRSF2 genotype: SRSF2 wt/wt) [%] | cell viability (MOLM14; SRSF2 genotype: SRSF2 P95H/wt) [%] | cell viability (MOLM14; SRSF2 genotype: SRSF2 wt/wt) [%] | cell viability (OCI-AML2; SRSF2 genotype: P95H/wt) [%] | cell viability (OCI-AML2; SRSF2 genotype: wt/wt) [%] |
| --- | --- | --- | --- | --- | --- | --- | --- | --- |
| Cc1cc(C2CCCCC2)n(O)c(=O)c1 [Ciclopirox (Penlac)] | 54.8% and 52% | 42.2 | 14.8 | 21.8 | 7.11 | 2.18 | 15.5 | 16.3 |
| OC[C@H]1O[C@@H](Oc2c(O)cc(O)cc2/C=C/c2ccc(O)cc2)[C@H](O)[C@@H](O)[C@@H]1O [Astragalus polyphenols] | 91% and 89.8% | 88.5 | 82.9 | 96.1 | 67.9 | 80.4 | 76.8 | 84.5 |
| O=C(Nc1ccc(Br)cc1)c1c(O)cccc1O [Resorantel] | 17.7% and 15.3% | 19.6 | 38.7 | 39.3 | 17.5 | 11.8 | 4.86 | 14.2 |
| O=C(O)c1ccc(Cl)cc1O [4-Chloro-2-hydroxybenzoic acid] | 108% and 109% | 98.6 | 104 | 103 | 101 | 107 | 101 | 115 |
| C=C(CCC=C(C)C)[C@H]1CC[C@]2(C)[C@@H]1[C@H](O)C[C@@H]1[C@@]3(C)CC[C@H](O[C@@H]4O[C@H](CO)[C@@H](O)[C@H](O)[C@H]4O[C@@H]4O[C@H](CO)[C@@H](O)[C@H](O)[C@H]4O)C(C)(C)[C@@H]3CC[C@]12C [Ginsenoside Rk1] | 107% and 97.8% | 107 | 105 | 104 | 108 | 104 | 100 | 104 |
| CCCCCCCCCC(=O)OCC(COC(=O)CCCCCCCCC)OC(=O)CCCCCCCCC [Glyceryl tridecanoate] | 105% and 101% | 100 | 106 | 114 | 100 | 104 | 97.2 | 98.6 |
| O=C(/C=C/c1ccc2ccccc2n1)c1ccncc1 | 6.76% and 0.53% | 0.42 | 0.28 | 0.4 | 0.4 | 0.45 | 0.31 | 0.36 |
| CCC1(c2ccccc2)C(=O)NCNC1=O [Primidone (Mysoline)] | 113% and 104% | 107 | 106 | 114 | 102 | 107 | 98 | 110 |
| O=c1[nH]cnc2nc[nH]c12 [Hypoxanthine] | 98.8% and 108% | 96.8 | 101 | 116 | 103 | 115 | 103 | 105 |
| O=c1ccn(C2OC(CO)C(O)C2O)c(=O)[nH]1 (centres undefined) | 90.3% and 93.8% | 99.6 | 99.2 | 97.5 | 100 | 100 | 100 | 95.4 |
| Fc1ccc(C(c2ccc(F)cc2)N2CCN(C/C=C/c3ccccc3)CC2)cc1 [Flunarizine 2HCl] | 67.8% and 82.2% | 72.8 | 50.4 | 37.9 | 46.8 | 60.7 | 28.7 | 26.7 |
| COc1c(C)cnc(Cn2cnc3c(Cl)nc(N)nc32)c1C | 21.6% and 31% | 29.2 | 32.7 | 25.9 | 2.67 | 2.88 | 18.4 | 22.2 |
| O=C(Nc1cnn2ccc(N3CCC[C@@H]3c3cc(F)ccc3F)nc12)N1CC[C@H](O)C1 [LOXO-101(sulfate)] | 104% and 105% | 104 | 113 | 118 | 97.6 | 104 | 98.2 | 104 |
| CC(C)=C1CC[C@@H](C)CC1=O [Pulegone] | 95.9% and 92.3% | 93 | 101 | 95.6 | 98.1 | 96.3 | 96 | 98.7 |
| Cc1cccc(C)c1NC(=O)c1cc(S(N)(=O)=O)c(Cl)cc1O [Xipamide] | 101% and 94.8% | 104 | 103 | 113 | 101 | 107 | 97.5 | 106 |
| Nc1nc(-c2ccco2)c2cnn(Cc3ccccc3F)c2n1 [A2AR antagonist 1] | 76% and 77.7% | 72.9 | 73.4 | 70.2 | 88.9 | 98.6 | 91.6 | 88.5 |
| c1ccc(Cn2c(-c3ccc(OCC(C4CCNCC4)n4c(-c5ccccc5)nc5ccccc54)cc3)nc3ccccc32)cc1 (centres undefined) [Deltarasin] | 0.43% and 0.39% | 0.44 | 0.34 | 0.33 | 0.28 | 0.28 | 0.24 | 0.3 |
| C[C@@H]1CC[C@@]2(OC1)O[C@H]1C[C@H]3[C@@H]4CC=C5C[C@@H](O)C[C@@H](O)[C@]5(C)[C@H]4CC[C@]3(C)[C@H]1[C@@H]2C [Ruscogenin] | 96.3% and 102% | 98 | 98.9 | 103 | 103 | 110 | 89.2 | 94.3 |
| Oc1cc(O)cc(/C=C/c2ccc(O)c(O)c2)c1 [Piceatannol] | 86.5% and 89.3% | 97 | 92.8 | 88.8 | 71.8 | 79.7 | 90.4 | 87.9 |

| Compound | cell viability (K562; SRSF2 genotype: SRSF2 P95H/wt) | cell viability (K562; SRSF2 genotype: SRSF2 wt/wt) [%] | cell viability (MARIMO; SRSF2 genotype: SRSF2 P95H/wt) [%] | cell viability (MARIMO; SRSF2 genotype: SRSF2 wt/wt) [%] | cell viability (MOLM14; SRSF2 genotype: SRSF2 P95H/wt) [%] | cell viability (MOLM14; SRSF2 genotype: SRSF2 wt/wt) [%] | cell viability (OCI-AML2; SRSF2 genotype: P95H/wt) [%] | cell viability (OCI-AML2; SRSF2 genotype: wt/wt) [%] |
| --- | --- | --- | --- | --- | --- | --- | --- | --- |
| C[C@@H]1CCCC2=CC(=O)[C@@H]3[C@@H](C3(C)C)[C@]21C [Aristolone] | 107% and 96.8% | 101 | 95.8 | 103 | 112 | 99 | 98.3 | 109 |
| CN(C)C/C=C/C(=O)Nc1cc2c(Nc3ccc(F)c(Cl)c3)ncnc2cc1O[C@H]1CCOC1 [Afatinib (BIBW2992)] | 8.97% and 5.94% | 6.24 | 1.96 | 1.37 | 0.03 | 0.04 | 0.06 | 0.13 |
| NC(=O)N1c2ccccc2CC(=O)c2ccccc21 [Oxcarbazepine] | 89% and 97.3% | 94.8 | 85.3 | 99.1 | 73.4 | 92.3 | 86 | 86.9 |
| OC[C@@H](O)[C@@H](O)[C@H](O)[C@@H](O)CO [Sorbitol (Glucitol)] | 101% and 105% | 102 | 103 | 102 | 97.3 | 104 | 101 | 100 |
| COCCCC/C(=N\OCCN)c1ccc(C(F)(F)F)cc1 [Fluvoxamine maleate] | 94.3% and 95.6% | 98.9 | 80.8 | 91.5 | 87.8 | 98 | 93.9 | 88.2 |
| COc1cc(OC)c(/C=C/S(=O)(=O)Cc2ccc(OC)c(NCC(=O)O)c2)c(OC)c1 | 16.5% and 39% | 35.6 | 5.99 | 9.46 | 0.51 | 0.74 | 1.32 | 2.98 |
| CN1CCN(c2ccc(-c3ccncc3-c3cc(F)c(O)c(F)c3)cc2)CC1 | 94.2% and 97.1% | 95.9 | 80.1 | 85.4 | 66.4 | 88.8 | 99.5 | 91.1 |
| CCCCC(F)(F)[C@@]1(O)CC[C@H]2[C@@H](CC(=O)[C@@H]2CCCCCCC(=O)O)O1 [Lubiprostone] | 101% and 100% | 104 | 93.9 | 98 | 84.5 | 98.8 | 83.6 | 88 |
| CC1(C)[C@@H](OC(=O)CCC(=O)O)CC[C@]2(C)[C@H]3C(=O)C=C4[C@@H]5C[C@@](C)(C(=O)O)CC[C@]5(C)CC[C@@]4(C)[C@]3(C)CC[C@@H]12 [Carbenoxolone disodiuM] | 95.9% and 92.2% | 88 | 96.2 | 99 | 91.8 | 96.7 | 89.3 | 103 |
| C[C@H](CCC(=O)O)[C@H]1CC[C@H]2[C@@H]3[C@@H](O)C[C@@H]4C[C@H](O)CC[C@]4(C)[C@H]3CC[C@]12C [Ursodiol (Actigal Urso)] | 95.3% and 97.4% | 96.6 | 103 | 98.9 | 99.4 | 100 | 98.1 | 99.7 |
| CCOc1ccc(Cc2cc([C@@H]3O[C@H](SC)[C@@H](O)[C@H](O)[C@H]3O)ccc2Cl)cc1 [Sotagliflozin (LX4211)] | 84.2% and 86% | 81.4 | 86.3 | 97.3 | 89.7 | 89.5 | 88.6 | 96.9 |
| O=C(O)/C=C/c1ccc(Cn2ccnc2)cc1 [Ozagrel HCl] | 97.6% | 96.3 | 92.8 | 109 | 98.8 | 103 | 92.6 | 105 |
| Cc1cc(Nc2cc(N3CCN(C)CC3)nc(Sc3ccc(NC(=O)C4CC4)cc3)n2)n[nH]1 [VX-680 (MK-0457, Tozasertib)] | 16.4% and 18.7% | 14.8 | 53.6 | 38 | 6.03 | 9.53 | 14.4 | 19.3 |
| COc1ccc(C[C@@H]2c3cc(OC)c(OC)cc3CC[N@+]2(C)CCC(=O)OCCCCCOC(=O)CC[N@@+]2(C)CCc3cc(OC)c(OC)cc3[C@H]2Cc2ccc(OC)c(OC)c2)cc1OC [Cisatracurium besylate (Nimbex)] | 93.3% and 95.8% | 92.4 | 79 | 94 | 70.7 | 93 | 99.5 | 111 |
| COc1ccc(CNCc2cccc3ccccc23)cc1 | 91.6% and 97% | 95.1 | 88.5 | 97.4 | 97.4 | 101 | 92.4 | 101 |
| C[C@]12CC[C@@H]3c4ccc(OC(=O)c5ccccc5)cc4CC[C@H]3[C@@H]1CC[C@@H]2O [Estradiol Benzoate] | 62.1% and 62.4% | 77.2 | 54.6 | 35.6 | 82.6 | 76.1 | 58.4 | 46.7 |
| Nc1ccccc1NC(=O)c1ccc(CNC(=O)OCc2cccnc2)cc1 [Entinostat (MS-275, SNDX-275)] | 9.53% and 33.8% | 26.6 | 22.1 | 25.4 | 1.22 | 1.1 | 0.59 | 4.33 |
| CC(C)[C@H](C(=O)Nc1ccc(C(=O)NO)cc1)c1ccccc1 | 1.61% and 11.3% | 3.69 | 5.31 | 12.1 | 0.73 | 0.52 | 2.49 | 4.03 |
| O=C(/C=C/c1cccc(S(=O)(=O)Nc2ccccc2)c1)NO [Belinostat (PXD101)] | 1.83% and 15.8% | 5.17 | 8.17 | 13.7 | 0.86 | 0.57 | 2.66 | 4.34 |

— the supplement of paper PMC10981050
